Experimental data: ChEMBL document CHEMBL3988442, “University of Dundee, Small-Polar-MMV Screening Library” (2021)
Among all 38,000 compounds or so, about 1,200 (3.2%) showed an effect of 50% or more. The median lay at about -58%. For the sample, strong results were picked, then their nearest neighbours and some compounds at random.

system: Plasmodium falciparum; assay: Calibr Malaria Delayed Death Assay SOP; assay type: functional, organism-based; design: scale not given: in the data most compounds retested in dose-response had high values; conditions: concentration 4.99e-06 (unit not given; other assays of the set use mol/L)

SMILES | Percent Effect
COc1ccc2[nH]cc(-c3ccnc(NC4CCCC4)n3)c2c1 | 56.79%
Cn1cccc1C(CNC(=O)COc1ccc(Cl)cc1Cl)N1CCCC1 (stereo unspecified) | 74.07%
CN(Cc1ccco1)[C@@H]1CN(Cc2cnn(C)c2)[C@@H]2CCCO[C@H]12.O=C(O)C(F)(F)F.O=C(O)C(F)(F)F | 23.66%
CC(C)Oc1ccccc1NC(=O)N1CCC(n2cncn2)CC1 | -58.88%
CC(NCCCN1CCCC1=O)c1ccc(F)cc1N(C)C (stereo unspecified) | -66.62%
CCN(CC)C(=O)CSc1nc2c(cnn2CCO)c(=O)[nH]1 | -60.63%
Nc1cccnc1N1CCC(O)CC1 | -81.29%
COc1ccc(C(=O)C2CCCN(CCc3ccccc3)C2)c(OC)c1 (stereo unspecified) | 71.36%
O=S(=O)(CCN1CCCC1Cn1cccn1)c1ccccc1 (stereo unspecified) | -24.99%
CC(C)c1cc(Br)ccc1NC(=O)NC(C)(CO)CO | -72.51%
COc1ncccc1CNCc1c(C(C)C)nn(C)c1N(C)C | 6.61%
CC(C)[C@@H]1CN(C2CCN(Cc3ccccc3)CC2)C[C@H]1NS(C)(=O)=O | 2.556%
Cc1noc(C)c1CN1CCO[C@H]2CN(Cc3ccc(F)cc3)C[C@H]21.O=C(O)C(F)(F)F.O=C(O)C(F)(F)F | 54.02%
OCC1COCCN(Cc2cc(C3CCCCC3)no2)C1 (stereo unspecified) | -120.4%
CC(C)C(N)CNS(=O)(=O)Cc1cccc2cccnc12.Cl (stereo unspecified) | 3.917%
COc1ccc(S(=O)(=O)N2CCC(Cn3ccnc3)CC2)cc1 | -82.14%
Cl.Cl.c1ccc2c(c1)C(NC1CCCC1)CC21CCNCC1 (stereo unspecified) | 74.54%
O=C(Nc1cn[nH]c1)NC1CCN(c2ccccc2OC(F)F)C1 (stereo unspecified) | -124.3%
CC(C)(C)CN1CCCC12CCN(S(=O)(=O)c1ccccc1)C2.O=C(O)C(F)(F)F (stereo unspecified) | 29.05%
Cc1cnn(CCNCC(O)c2ccc(C(F)(F)F)cc2)c1 (stereo unspecified) | 71.82%
Cc1cccc(CN2CCc3ncnc(N4CCN(C)CC4)c3CC2)n1.O=C(O)C(F)(F)F.O=C(O)C(F)(F)F | -236.1%
COc1cccc(N2CCN(Cc3ccc4ccn(C)c4c3)CC2=O)c1 | -24.12%
I.c1ccc(Sc2ccc3c(c2)OCO3)c(CNC2=NCCN2)c1 | 83.34%
Cl.Cn1cccc1C(=O)N1CCc2c(CNS(C)(=O)=O)cncc2C1 | -73.02%

SMILES | Percent Effect
Cn1nccc1-c1cnc2n1CCC21CCN(C(=O)C2(C)CC2)CC1 | -43.4%
Cc1nc(CNC2CCCN(c3cccnn3)C2)no1 (stereo unspecified) | -95.1%
COc1ccccc1-c1ncc(CN2CCCC(CCC(N)=O)C2)s1 (stereo unspecified) | -45.2%
CCc1ccccc1OCCN(C)C(=O)CCN1CCCCO1 | 2.137%
Cc1c(C)c(C)c2[nH]c(-c3cn(C4CCNCC4)nn3)nc2c1C | 30.06%
COCC1CC2(CCN(C(C)=O)CC2)CN1Cc1csc(C)n1.O=C(O)C(F)(F)F (stereo unspecified) | -10.79%
CS(=O)(=O)c1ccc(CNC(=O)NCc2cc[nH]n2)cc1 | -45.13%
CN(C)[C@@H]1CCN(C(=O)c2ccccn2)[C@H]1Cc1ccncc1 | -71%
CN(Cc1ccncn1)C(=O)C1(Oc2ccc(Cl)cc2)CCNCC1 | -76.49%
Cc1ccc(CCNC(=O)CC2COCCN2S(=O)(=O)N(C)C)o1 (stereo unspecified) | -12.87%
N#Cc1c[nH]nc1NCc1ccc2c(c1)OCO2 | -94.84%
Fc1ccc2[nH]c(C3CCCN3Cc3c[nH]cn3)nc2c1 (stereo unspecified) | 80.29%
CCc1nc(CN(C)C2CCN(CCCOc3ccccc3)C2)no1 (stereo unspecified) | -2.481%
CCCS(=O)(=O)N1C[C@H]2C[C@H](C(=O)Nc3cccnc3)[C@@H](C1)O2 | -54.27%
Cc1noc(C(C)C)c1C(=O)NCC(c1ccsc1)N(C)C (stereo unspecified) | 17.17%
O=C(O)C(F)(F)F.c1cnc(N2C[C@@H]3COC[C@]3(COCC3CCCC3)C2)nc1 | -62.66%
CCCn1ccnc1CN1CCC(O)(CN2CCCCC2)C1 (stereo unspecified) | 17.5%
CCS(=O)(=O)NCCNCc1ccc(Cl)c2cccnc12 | 60.34%
Cc1[nH]c(=O)[nH]c(=O)c1CN1CCCC(CCc2ccc(F)cc2F)C1 (stereo unspecified) | 49.97%
COc1ccc(F)c(CN2CC(=O)N(c3ccccc3C)CC2C)c1 (stereo unspecified) | 6.943%
CC(CN1CCOCC1)NC(=O)NCCc1ccc(Cl)s1 (stereo unspecified) | -56.29%
COc1ccccc1C(C)(C)NCc1ccco1 | 64.69%
COc1c(CNC2(c3ccc(Cl)cc3)CCC2)c(C)nn1C | 58.68%
O=C(NCCCn1cccn1)C1(c2cccc(Cl)c2)CC1 | -36.51%

SMILES | Percent Effect
Oc1ccc(N2CCC(Cc3ccccc3)CC2)nn1 | -73.68%
O=C(O)C(F)(F)F.O=C(O)C(F)(F)F.c1cncc(OC[C@]23COC[C@H]2CN(Cc2nccs2)C3)c1 | -94%
CC(=O)Nc1nc(C(=O)NCc2ccc(OC(C)C)nc2)cs1 | -75.22%
Cc1cc(C)n(C2CN(CC(O)Cn3cccn3)C2)n1 (stereo unspecified) | -132.3%
CCN1CCn2cc(CNC(=O)c3cnn(C)c3)nc2C1.O=C(O)C(F)(F)F.O=C(O)C(F)(F)F | -97.9%
Cc1nn(C)c2ncc(NC(=O)N3CCCCCC3)cc12 | -40.12%
Cc1nccn1-c1ccc(C(C)NCCC(C)C)cc1 (stereo unspecified) | 48.4%
O=S1(=O)[C@@H](c2ccccc2)[C@H](CO)CN1c1ccccc1 | -141.9%
Cc1ccc2c(c1)C(NC(C)C)CC21CCNCC1.Cl (stereo unspecified) | -48.62%
CN(Cc1nnc(C2CC2)n1C)S(=O)(=O)c1ccccc1F | -15.64%
COc1ccc(OCCN(C)CCCn2cnc3c(N)ncnc32)cc1 | -97.62%
CCCN(Cc1ccccn1)Cc1ccccc1OC | -102.5%
Cc1nn(C)c(N2CCOCC2)c1CNCC1CCS(=O)(=O)C1 (stereo unspecified) | -69.07%
CC(C)NC(=O)NC[C@H]1C[C@@H]2CCN1C[C@@H]2CN(C)c1ccccc1 | -39.27%
CC(=O)N1CCCN(CCn2nc3ccccn3c2=O)CC1 | -130.1%
Cc1c(CN(C)c2cc(C3CCCNC3)ncn2)[nH]c2ccccc12 (stereo unspecified) | 11.41%
Oc1cccc(CNC2CCN(CCc3ccncc3)CC2)c1 | -23.71%
Cc1cccc(CN2C[C@H]3CCC[C@@]3(COCc3csc(C)n3)C2)n1.O=C(O)C(F)(F)F.O=C(O)C(F)(F)F | 81.41%
Cc1ncc(CN2CCOCC2)c2cc(C(=O)c3ccc(Br)cc3)oc12.Cl | -6.646%
CCN(C)S(=O)(=O)NCC1(c2cccc(Br)c2)CC1 | -108.3%
CC(C)(C)C(=O)NCCNCc1ccc(Cl)c2cccnc12 | 76.99%
CCOC(C)c1nccn1CCC(=O)Nc1cc(C)on1 (stereo unspecified) | -31.31%
O=C(NC1CC2(CCN(CCO)CC2)c2ccccc21)c1ccncc1.O=C(O)C(F)(F)F.O=C(O)C(F)(F)F (stereo unspecified) | -81.16%
CC(=O)N(C)c1nc(CN2CCCCC2Cn2cncn2)cs1 (stereo unspecified) | -131.1%

SMILES | Percent Effect
O=C(Cn1ccc2ccc(Br)cc21)NC[C@@H]1CCCN2CCCC[C@H]12 | 78.77%
Fc1cccnc1Oc1cc(F)c(CN2CCCC2)c(F)c1 | 13.36%
Cc1ccc(C(=O)N2CCC3(CCCC3)CC2)c(=O)[nH]1 | -40.97%
CCN1C[C@H]2[C@@H](C1)N(S(=O)(=O)c1ccccc1F)CC[C@H]2OC.O=C(O)C(F)(F)F | 45.85%
Cc1ccc(C)n1-c1c(C(=O)NCC(c2ccsc2)N(C)C)cnn1C (stereo unspecified) | -29.69%
COc1ccc(C2CCN(Cc3cscn3)CC2)cc1 | -93.29%
Cc1cccc(-c2ncc(CNC(C)Cc3ncccc3C)cn2)c1 (stereo unspecified) | -10.25%
COc1ccccc1N1CCC(CNCc2c(C)nn(C)c2OC)C1 (stereo unspecified) | 51.83%
CCC[C@@H]1CN(C(=O)c2cc3ccccc3cc2O)C[C@H]1N(C)C | 51.44%
Cc1ccc(S(=O)(=O)NCCc2ccoc2)s1 | -129%
CSc1ccc(-c2nc(CN3CCC(C(N)=O)CC3)c(C)o2)cc1 | -89.92%
Cc1csc2c(N3CCC(NCCCc4ccncc4)CC3)ncnc12 | 63.19%
CN1CC(=O)N(c2ccccc2)CC12CCN(C(=O)c1cnccn1)C2.O=C(O)C(F)(F)F (stereo unspecified) | -66.28%
CC(=O)c1c(O)n(C)c2ccc(F)cc12 | -135.9%
CN(CCc1ccccn1)C(=O)C(O)c1ccc(Br)cc1 (stereo unspecified) | -90%
O=C(CCn1ccc2cc(Br)ccc21)NC[C@@H]1CCCN2CCCC[C@H]12 | 65.78%
COc1cccc([C@@H]2CCN(Cc3c[nH]c(C)n3)C[C@H]2O)c1 | -37.12%
COCCN(Cc1sccc1C)C(=O)COc1ccccc1O | -70.17%
CN(CC1CCN(CCO)CC1)CC(O)c1ccc(F)cc1 (stereo unspecified) | 68.91%
COc1c[nH]c(C(=O)Nc2nc(C)cs2)cc1=O | -242.4%
CCN1CCC2(CC1)CC(CC(=O)N(C)C)c1ccc(F)cc12 (stereo unspecified) | -67.07%
COc1cccc([C@@H]2CCN(Cc3cccc(C)n3)C[C@H]2O)c1 | -31.33%
CCN(Cc1ccc(S(C)(=O)=O)cc1)Cc1nc(COC)no1 | -129.1%
Cn1ccnc1CCC1CCCCN1Cc1nccn1C (stereo unspecified) | 23.43%
